In the library only some 0.74% were active in any assay of this set; here they are far more common.
pCIP destab: p/CIP-EGFP fusion destabilizers, primary screen, fluorescence, F442A cells | Q05BA5 | 16 h | decrease of EGFP signal, % at 10 µM | hit rate 0.01% among 290,000 | AID 1984, 2009;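 active means EGFP signal decrease of at least 30% at 10 µM or well 3 SD below plate mean, unless failing retest; inactive means the rest, including hits failing retest or dose response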
HMGR II inh: inhibitors of E. faecalis class II HMGR, primary screen, biochemical, Enterococcus faecalis. inhibition, % at 10 µM. purified E. faecalis HMGR, NADPH absorbance 340 nm kinetic. HMG-CoA reductase (Enterococcus faecalis, mvaE). hit rate 0.41% among 190,000;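 active means inhibition above a set limit, the median over all tested compounds plus 3 SD, cut at about 9.5% in these data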;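 further: enzyme runs in reverse so mevalonate oxidation gives rising NADPH absorbance; 0% = complete reaction with DMSO and 100% = background rate lacking mevalonate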
TbHK1 inh: Trypanosoma brucei hexokinase 1 inhibitors, primary screen, biochemical, G6PDH-coupled NADH absorbance, MLSCN library; hexokinase 1 [Trypanosoma brucei]; hit rate 0.11% among 220,000; AID 1430, 2008; inhibition, % at 10 µM; recombinant TbHK1, G6PDH-coupled NADH A340;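 active means inhibition of 50% or more in the single-dose primary screen; inactive means inhibition below 50%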
Furin inhibitor: human furin inhibitors, primary screen, biochemical, fluorescence intensity; P09958; purified furin, fluorogenic substrate cleavage; inhibition, % at 20 µM or 30 µM; hit rate 0.061% among 220,000; in the data active means inhibition above about 25%
Target sequence (P09958 108-714 limits assumed): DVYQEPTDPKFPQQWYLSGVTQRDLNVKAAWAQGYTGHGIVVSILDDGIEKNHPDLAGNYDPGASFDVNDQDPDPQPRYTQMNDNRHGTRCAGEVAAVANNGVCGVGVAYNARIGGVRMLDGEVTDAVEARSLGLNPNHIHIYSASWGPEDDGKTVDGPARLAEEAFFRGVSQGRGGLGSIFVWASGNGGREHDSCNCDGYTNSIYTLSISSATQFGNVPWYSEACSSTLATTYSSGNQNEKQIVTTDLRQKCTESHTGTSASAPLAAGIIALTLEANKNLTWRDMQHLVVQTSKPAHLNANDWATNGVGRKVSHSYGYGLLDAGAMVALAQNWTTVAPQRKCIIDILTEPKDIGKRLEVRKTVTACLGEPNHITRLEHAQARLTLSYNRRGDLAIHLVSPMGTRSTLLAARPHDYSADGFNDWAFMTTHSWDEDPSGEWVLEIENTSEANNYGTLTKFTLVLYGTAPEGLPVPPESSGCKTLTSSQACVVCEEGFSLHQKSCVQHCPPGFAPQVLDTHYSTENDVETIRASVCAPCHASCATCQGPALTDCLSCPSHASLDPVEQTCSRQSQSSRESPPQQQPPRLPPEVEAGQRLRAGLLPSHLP
Redox H2O2 prof: compounds producing H2O2 with reducing agent – biochemical, NIH compound library profiling, artefact control for MLSCN library redox annotation, primary screen; activation, % at 10 µM; hit rate 0.03% among 200,000; AID 878, 2007; DTT-dependent redox cycling H2O2, phenol red/HRP absorbance; 100% = 100 µM peroxide control, 0% = buffer;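 active means activation of at least 50% relative to the plate's high and low controls in the primary single-dose screen; inactive means activation below 50%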;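 further: compound incubated with DTT at 0.8 mM final as the reducing agent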
p97 ATPase inh: inhibitors of human p97 ATPase, primary screen, biochemical; inhibition, % at 8 µM; AID 1481, 2009; Transitional endoplasmic reticulum ATPase (Homo sapiens), P55072; recombinant p97 ATPase, Kinase-Glo ATP luminescence, 3 h; hit rate 0.42% among 220,000; in the data active means inhibition above about 15%;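 further: 0% = DMSO vehicle and 100% = wells lacking enzyme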
p97 confirm: p97 ATPase inhibitors, retest, confirmation, biochemical. shares compounds with p97 ATPase inh. recombinant p97 ATPase, Kinase-Glo ATP luminescence. inhibition, % at 8 µM. hit rate 44% among 760. AID 1517, 2009;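 active means percent inhibition of p97 ATPase above a set limit, the primary screen's mean plus 3 SD, cut at about 15% in these data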;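 further: 0% = DMSO wells and 100% = wells lacking p97 protein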
Numbers without * were called inactive; . = no result given.

SMILES | pCIP destab | HMGR II inh | TbHK1 inh | Furin inhibitor | Redox H2O2 prof | p97 ATPase inh | p97 confirm
O=C(CSc1ncnc2scc(-c3ccccc3)c12)Nc1ccc(C(=O)O)cc1 | 2 | . | -4 | -12 | . | 20* | 17*
CN(CC(=O)Nc1ccccc1Br)C(=O)c1cccnc1Nc1cccc(C(F)(F)F)c1 | -6 | . | . | . | . | . | .
COc1ccc(NC(=O)c2cc(SC)ccc2Cl)cc1 | 7 | -2 | 1 | -20 | 0 | 16* | 4
COc1cccc(NC(=O)CC(=O)c2ccccc2)c1 | -15 | . | . | . | . | . | .
CC(C)(C)C(=O)NC(=S)Nc1ccccn1 | -13 | -6 | 5 | -16 | 0 | -1 | .
CC(=O)Nc1ccc2c(c1)OCCO2 | -13 | 16* | 5 | 17 | 3 | 63* | 5
Cc1[nH][nH]c(=O)c1C(c1ccc(-c2cccc(C(=O)O)c2)o1)c1c(C)[nH][nH]c1=O | -3 | -4 | -4 | -22 | -1 | 19* | 12
CCOC(=O)n1c(O)c(N=NC(N)=S)c2cc(C)ccc21 | 4 | . | -9 | -18 | . | 6 | .
Cc1nc2cc(-c3ccsc3-n3c(C)ccc3C)[nH]n2c(=O)c1Cl | -5 | -5 | 3 | -23 | 0 | 30* | 10
O=C(CCl)Nc1ccccc1C(=O)NCc1ccccc1 | -10 | -4 | 0 | -18 | -2 | 18* | 16*
O=C1NN(c2ccc(F)c(Cl)c2)C(=O)/C1=C\c1cccc(OC(=O)c2cccs2)c1 | 1 | -7 | 0 | -23 | 1 | 16* | 15
Cc1[nH][nH]c(=O)c1C(c1ccc(-c2cccc(Cl)c2)o1)c1c(C)[nH][nH]c1=O | 5 | . | -6 | -15 | . | 36* | 34*
COc1cc2c(C#N)c(N3CCCC3)nc(N)c2c(N)n1 | -6 | . | -7 | -9 | . | 26* | 4
CCOC(=O)c1c(S(=O)(=O)NCC(=O)N2CCN(c3ccccc3)CC2)c(C)n(C)c1C | 4 | . | . | . | . | . | .
O=C(/C=C/c1ccco1)Nc1cccc(C(=O)Nc2ccccc2C(=O)O)c1 | -12 | . | -33 | -3 | . | 46* | 30*
Nc1nonc1-n1nnc(C(=O)N/N=C/c2ccc(OCc3ccccc3F)cc2)c1CNc1ccccc1 | -7 | . | . | . | . | . | .
COc1cc(/C=C/c2ccc3c(Br)cc(Br)c(O)c3n2)ccc1O | -48 | . | -46 | -14 | . | 18* | 15*
Oc1ccc(Nc2ccnc3cc(Cl)ccc23)cc1 | 3 | . | -32 | 3 | . | -1 | .
Cc1ccc(NC(=O)CN(C)C(=O)CSc2nc3ccccc3c(=O)n2Cc2ccco2)cc1 | 8 | -1 | -1 | -16 | 2 | 19* | 7
CC[N+](C)(C)CCN(Cc1ccc(Cl)cc1)c1ccccn1 | 5 | -5 | -4 | -19 | 0 | 15* | 3
C=C(C)CCOC(=O)C(CC(=O)O)NCc1ccco1 (stereo not drawn) | -7 | . | 7 | -16 | . | 1 | .
O=C(CN(Cc1ccccc1)C(=O)CSc1nnc(COc2ccccc2)o1)NC1CCCC1 | 5 | -7 | 2 | -17 | 1 | 4 | .
COc1cc(/C=C2\C(=O)N(c3ccccc3)N=C2C)ccc1Oc1ccc([N+](=O)[O-])cc1[N+](=O)[O-] | -9 | -1 | -2 | -6 | 0 | 18* | 9
COc1ccc2c(c1)Cc1sc(NC(=O)c3ccccc3)nc1-2 | 5 | -3 | -5 | -20 | 1 | 18* | 2
Cc1cc(C)c(S(=O)(=O)Nc2ccc(O)c(Sc3ncn[nH]3)c2)cc1C | 3 | . | . | . | . | . | .
SMILES | pCIP destab | HMGR II inh | TbHK1 inh | Furin inhibitor | Redox H2O2 prof | p97 ATPase inh | p97 confirm
CSc1cccc(NC(=O)NNC(=O)C2CCN(S(=O)(=O)N(C)C)CC2)c1 | 3 | . | . | . | . | . | .
O=C(O)CC1(CC(=O)Nc2ccc3sccc3c2)CCCCC1 | -8 | . | -12 | -11 | . | 5 | .
CCc1ccc(NC(=O)CC2NCCNC2=O)cc1 (stereo not drawn) | -3 | -4 | 4 | -17 | 1 | 3 | .
O=C(Cn1c(-c2ccccc2)noc1=O)Nc1ccc(N2CCCCCC2)cc1 | -16 | -4 | 5 | -21 | -1 | 16* | 3
COc1cccc(CNC(=O)CCC2CCCN(C(=O)c3ccccc3N(C)C)C2)c1 (stereo not drawn) | 5 | . | . | . | . | . | .
Oc1ccc(-c2nc3ccccc3s2)c(O)c1 | 3 | . | -25 | -5 | . | 17* | 13
COC(=O)c1ccc(-c2ccc(C(c3c(C)[nH][nH]c3=O)c3c(C)[nH][nH]c3=O)o2)cc1 | -10 | -7 | -11 | -19 | 0 | 11 | .
CC(C)(C)C1=C(C#N)C(c2ccncc2)C(C#N)=C(N)O1 (stereo not drawn) | 4 | 1 | -5 | -19 | 0 | 6 | .
COc1ccc(-c2cc(N)n(S(=O)(=O)c3c(F)c(F)c(F)c(F)c3F)n2)cc1OC | -20 | 1 | 1 | -10 | 0 | 22* | 26*
O=C(N/N=C/c1c[nH]c2ccccc12)c1cc(-c2ccc(-c3ccccc3)cc2)n[nH]1 | -4 | 1 | -10 | -11 | -4 | 17* | 11
Cc1csc2c(=O)sc(NC(=O)c3cccs3)nc12 | 4 | . | -16 | -5 | . | 34* | 28*
Cc1[nH][nH]c(=O)c1C(c1ccc(-c2ccccc2C(=O)O)o1)c1c(C)[nH][nH]c1=O | -9 | 0 | -2 | -17 | 0 | 22* | 24*
Cc1cc(=O)n2[nH]c(-c3ccsc3-n3c(C)ccc3C)cc2n1 | -10 | . | -7 | 0 | . | 23* | 12
Cc1nc(-c2c(C(F)(F)F)noc2-c2ccc(O)cc2O)cs1 | -4 | -4 | -12 | -22 | 2 | -1 | .
COc1ccccc1S(=O)(=O)Cc1ccc(C(=O)NCc2cccs2)o1 | -6 | 7 | -1 | -20 | 2 | -2 | .
Cc1ccc(F)cc1CNC(=O)C1CCC(=O)N(C2CC2)C1 (stereo not drawn) | -17 | . | . | . | . | . | .
O=c1[nH]c(CCC2CCCC2)nc2ccccc12 | -1 | -4 | 29 | -10 | 0 | 0 | .
O=C(O)c1ccccc1Nc1ccnc(C(F)(F)F)c1 | -4 | . | . | . | . | . | .
O=C(Nc1ccc(Cl)cc1)/C(=C/c1ccc([N+](=O)[O-])cc1)c1nc2ccccc2s1 | -19 | -2 | -6 | -28 | -1 | 1 | .
Cn1cc([N+](=O)[O-])c(C(=O)Nc2nccs2)n1 | -13 | -5 | -6 | -23 | -1 | 17* | 7
CCn1ccnc1CNC(=O)C1CCC(=O)N(Cc2ccccc2F)C1 (stereo not drawn) | 14 | . | . | . | . | . | .

Screens (PubChem)
